From PubChem
The list is not random: actives were taken first. Their share in the collection is about 17%.
TDP1 block – blocks human tyrosyl-DNA phosphodiesterase 1 | recombinant TDP1, AlphaScreen DNA substrate cleavage | Q9NUW8 | AID 485290 | Potency, µM (titrated, usually from 130 µM), usual class: inhibitors | 350,000 compounds, 0.28% hits; also: nearly all actives have a fitted effect of over 40% in size
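Here, a 5' biotin and 3' phosphotyrosine-FITC DNA oligonucleotide reports Tdp1 activity: intact substrate bridges AlphaScreen beads, while cleavage leaves a 3' phosphate and drops signal. All incubations at room temperature.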
DT40 TDP1 no CPT – qHTS for Inhibitors of human tyrosyl-DNA phosphodiesterase 1 (TDP1): qHTS in cells in absence of CPT | AID 686978, 2013 | DT40 Tdp1-/- hTDP1 cells, no CPT, ATP luminescence, 48 h | 420,000 compounds, 15% hits | Potency, µM (titrated, usually from 46.2 µM), hits mostly inhibitors; also: nearly all actives have a fitted effect of over 55% in size
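Camptothecin absent (DMSO only). Human TDP1-complemented DT40 knockout cells, 400 cells/well, 37 °C for minimum 48 hr; ATP measured via CellTiter-Glo, 30 min dark incubation, luminescence.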
ClpP mod – qHTS Assay for Activators of ClpP. 340,000 compounds, 1.9% hits. Potency, µM (top dose mostly 57.5 µM). purified B. subtilis ClpP, FRET peptide cleavage, 20 min. ATP-dependent Clp protease proteolytic subunit (Bacillus subtilis (strain 168)), P80244. AID 651965, 2013; active = well fitted falling curve with a large enough effect; inconclusive = small, poorly fitted or top-dose-only effect; inactive = no such curve, though single readings can be large or run the other way; also: the source files actives as falling curves though it sought activators and does not explain the sign; nearly all actives have a fitted effect of over 65% in size
Target sequence (P80244 whole entry, looked up): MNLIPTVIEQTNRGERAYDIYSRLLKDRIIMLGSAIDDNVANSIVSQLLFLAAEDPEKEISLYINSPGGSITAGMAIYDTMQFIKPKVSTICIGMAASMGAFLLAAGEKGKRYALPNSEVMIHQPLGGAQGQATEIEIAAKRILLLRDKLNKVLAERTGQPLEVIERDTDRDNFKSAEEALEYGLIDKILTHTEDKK
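Buffer: 100 mM Tris/HCl pH8, 100 mM KCl, 0.05% low protease BSA, 2.5% glycerol, 0.01% Tween-20. ClpP 10 microg/mL final; 20 min RT; delta FRET normalized to ADEP and DMSO controls.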
DT40 TDP1 CPT – growth inhibition of DT40 Tdp1-/-;hTDP1 cells with camptothecin (screen for TDP1 inhibitors). Potency, µM (top dose mostly 46.2 µM), actives largely listed as inhibitors. chicken DT40 Tdp1-/-;hTDP1 cells + 20 nM CPT, ATP luminescence, 48 h. 420,000 compounds, 12% hits. AID 686979; also: nearly all actives have a fitted effect of over 55% in size
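Cell growth measured by CellTiter-Glo luminescence after a minimum 48 h, 37 C compound exposure with 20 nM CPT in Tdp1-knockout DT40 cells stably expressing hTDP1, seeded 400/well; qHTS titration format.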
A number is an active result; - = inactive; ? = inconclusive; . = no result given; [ ] = another dose, or the depositor's remark. Unless noted, calls follow the shape of the dose curve; as a rule, active = well fitted curve in the direction sought with a large enough effect; inconclusive = small, poorly fitted or top-dose-only effect, or another doubt; inactive = no such curve, though single readings can be large; an effect the other way counts as inactive or inconclusive.

SMILES | TDP1 block | DT40 TDP1 no CPT | ClpP mod | DT40 TDP1 CPT
O=C(N/N=C/C(Cl)=C/c1ccccc1)c1cnccn1 | - | 13µM | - | 16µM
CCOc1ccc(C(=O)Nc2ccccc2C(=O)OCc2cc(=O)n3nc(C4CC4)sc3n2)cc1 | - | - | - | -
Cc1ccc(C(=O)NCCN2CCC(n3c(=O)[nH]c4ccccc43)CC2)cc1C | . | ? | - | ?
COc1cc(OC)c(OC)cc1/C=C/c1ccc2ccccc2n1 | . | 14µM | - | 11µM
COC(=O)c1ccc(Nc2ncnc3c2cnn3-c2ccccc2)cc1 | - | - | - | -
Cc1ccc(N(CC2CO2)S(=O)(=O)c2ccccc2[N+](=O)[O-])cc1 (centres undefined) | . | ? | . | -
CCc1ccc2ncc(C(=O)c3ccc(C)c(C)c3)c(N3CCC(C(N)=O)CC3)c2c1 | - | 20.6µM | - | 23.1µM
O=C(CN(Cc1ccco1)C(=O)c1cccc(Cl)c1)Nc1c(Cl)cc(Cl)cc1Cl | - | ? | - | 26µM
COc1cccc(-n2nc(-c3ccnn3-c3cccc(Cl)c3)c(=O)n(C)c2=O)c1 | - | 16.4µM | - | 23.1µM
O=C1Nc2ccccc2/C1=N/N=C/c1ccc(-c2ccc([N+](=O)[O-])cc2)o1 | - | ? | - | ?
Cc1cccc(NC(=O)C2(c3ccccc3)CC2(Cl)Cl)c1 (centres undefined) | - | - | - | -
c1coc(C2=NC(c3ccco3)C(c3ccco3)N2)c1 (centres undefined) | . | - | . | ?
Cc1ccc(S(=O)(=O)Nc2cc(=O)[nH]c(SCC(=O)Nc3cccc(C)c3)n2)cc1 | - | - | - | -
Cc1ccc(-c2noc(CN(C(=O)C(c3ccccc3)c3ccccc3)C(C)C)n2)cc1 | - | 15µM | - | 18µM
CC(C)(C)CC(C)(C)c1ccc(OCCO)cc1 | - | 11µM | . | 8.4µM
O=C(Cn1nnc(-c2ccccc2)n1)N/N=C/c1cccc([N+](=O)[O-])c1 | - | - | - | -
O=C(Cn1nc([N+](=O)[O-])nc1Br)NC(c1ccccc1)c1ccccc1 | - | 16µM | - | 21µM
CCOc1ccc(OCC(=O)OCC(=O)N2CCN(S(=O)(=O)c3ccc(C)cc3C)CC2)cc1 | . | - | - | -
CCOC(=O)C1=C(C)n2c(s/c(=C/c3cccc([N+](=O)[O-])c3)c2=O)=NC1c1ccc(O)c(OC)c1 (centres undefined) | - | 16.4µM | - | 16.4µM
COc1cccc(-c2ncc3ccccc3c2COC(=O)c2ccc(F)cc2)c1 | - | 21µM | ? | ?
COc1ccc(NC(=O)Nc2ccc(F)cc2F)cc1 | - | 5.8µM | . | 9.2µM
COC(=O)[C@]12CCCCC=C1N(CCC1=CCCCC1)C(=O)[C@H](CC(=O)N1CCN(C(=O)C3CC3)CC1)C2 | . | 16.4µM | - | ?
N#Cc1ccc(-c2c(-c3ccccc3)ncc3cc(F)ccc23)cc1 | - | 16µM | ? | 10µM
CCc1ccc(NC(=O)c2sc3nc(C)c(C(=O)Nc4ccc(C)cc4C)c(-c4ccco4)c3c2N)cc1 | - | - | - | -
CSc1ccccc1NC(=O)CCS(=O)(=O)c1nc(-c2ccc3c(c2)OCO3)cc(C(F)(F)F)n1 | - | 18.4µM | ? | 8.2µM
SMILES | TDP1 block | DT40 TDP1 no CPT | ClpP mod | DT40 TDP1 CPT
CN(C)c1ccc(/C=C/C(=O)c2ccc3c(c2)OCO3)cc1 | - | 16.4µM | - | 23.1µM
CC(C)(C)c1ccc(S(=O)(=O)NC(=O)C2(C)CCN2C(=O)C2(c3ccccc3)CC2)cc1 (centres undefined) | . | - | - | -
N#CC(C#N)=c1ccc2c(c1)NC1(CCCCC1)N=2 | - | 10µM | - | 12µM
COc1ccc(C(=O)c2c3ccc(C(F)(F)F)cc3[n+]([O-])n2CCCN)cc1 | - | ? | - | ?
CCOC(=O)c1ccc(NS(=O)(=O)c2c(N)n(C)c(=O)n(C)c2=O)cc1 | . | ? | - | 16µM
CCN1CCN(S(=O)(=O)c2ccc(Cl)c(C(=O)N(C)CCOc3ccc(Cl)cc3)c2)CC1 | . | 14.6µM | - | 18.4µM
COc1ccc(Cc2nc3ccc(C(=O)N(C)C(C)c4ccon4)cc3o2)cc1 (centres undefined) | - | - | - | ?
O=C(c1ccc(-c2ccccc2)cc1)C1CCCN(C(=O)c2ccncc2)C1 (centres undefined) | - | ? | . | 3.7µM
FC(F)(F)c1cccc(Nc2cc(-c3ccccc3)nc3ncnn23)c1 | . | ? | - | -
CC(C)(CC(=O)OCC(=O)Nc1ccccc1F)CC1=NS(=O)(=O)c2ccccc2N1 | - | 13µM | - | 23µM
COc1ccc(C(=O)NCC2Cc3cccc(-c4ccc(S(C)(=O)=O)cc4)c3O2)c(OC)n1 (centres undefined) | . | - | . | -[9.04 µM]
O=C(Nc1ccc2c(c1)C(=O)N(C1CCCCC1)C2=O)C1CCCO1 (centres undefined) | - | ? | 32µM | -
COc1ccc(CNC(=O)C[C@H]2C[C@H](C(=O)N3CCCCC3)[C@@]3(CCc4ccccc4)c4[nH]c5ccc(Cl)cc5c4CCN3C2=O)cc1OC | - | 10µM | - | 10µM
O=C(Cn1nnc(-c2ccccc2)n1)N/N=C/c1cccc([N+](=O)[O-])c1O | - | 21µM | . | ?
Cc1[nH]c2ccccc2c1C(=O)/C=C/c1ccccc1Cl | - | ? | - | -
C=C[C@H]1CCC=C2C(=O)CCC[C@@H]21 | - | . | . | .
Cc1cccc(C(=O)Nc2cccc(C(=O)N/N=C/c3ccc4c(c3)OCO4)c2)c1 | - | 29µM | . | ?
COc1ccc(OCC(=O)NNC(=O)c2cccc(O)c2)cc1 | - | - | . | -
